Among all 310,000 compounds or so, about 14,000 (4.5%) showed an effect of 50% or more. Effects have a minus sign here. The sample holds strong results, similar compounds and a random draw of the others, so the mix is not that of the screen.

The text below walks through data of publication PMC4336329 (PLoS ONE, 2015).
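Further: peak tail current of the secondary pulse compared with the same well before compound.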

Sequence of human ether-à-go-go-related gene (hERG) potassium channel (Q12809 whole entry, looked up): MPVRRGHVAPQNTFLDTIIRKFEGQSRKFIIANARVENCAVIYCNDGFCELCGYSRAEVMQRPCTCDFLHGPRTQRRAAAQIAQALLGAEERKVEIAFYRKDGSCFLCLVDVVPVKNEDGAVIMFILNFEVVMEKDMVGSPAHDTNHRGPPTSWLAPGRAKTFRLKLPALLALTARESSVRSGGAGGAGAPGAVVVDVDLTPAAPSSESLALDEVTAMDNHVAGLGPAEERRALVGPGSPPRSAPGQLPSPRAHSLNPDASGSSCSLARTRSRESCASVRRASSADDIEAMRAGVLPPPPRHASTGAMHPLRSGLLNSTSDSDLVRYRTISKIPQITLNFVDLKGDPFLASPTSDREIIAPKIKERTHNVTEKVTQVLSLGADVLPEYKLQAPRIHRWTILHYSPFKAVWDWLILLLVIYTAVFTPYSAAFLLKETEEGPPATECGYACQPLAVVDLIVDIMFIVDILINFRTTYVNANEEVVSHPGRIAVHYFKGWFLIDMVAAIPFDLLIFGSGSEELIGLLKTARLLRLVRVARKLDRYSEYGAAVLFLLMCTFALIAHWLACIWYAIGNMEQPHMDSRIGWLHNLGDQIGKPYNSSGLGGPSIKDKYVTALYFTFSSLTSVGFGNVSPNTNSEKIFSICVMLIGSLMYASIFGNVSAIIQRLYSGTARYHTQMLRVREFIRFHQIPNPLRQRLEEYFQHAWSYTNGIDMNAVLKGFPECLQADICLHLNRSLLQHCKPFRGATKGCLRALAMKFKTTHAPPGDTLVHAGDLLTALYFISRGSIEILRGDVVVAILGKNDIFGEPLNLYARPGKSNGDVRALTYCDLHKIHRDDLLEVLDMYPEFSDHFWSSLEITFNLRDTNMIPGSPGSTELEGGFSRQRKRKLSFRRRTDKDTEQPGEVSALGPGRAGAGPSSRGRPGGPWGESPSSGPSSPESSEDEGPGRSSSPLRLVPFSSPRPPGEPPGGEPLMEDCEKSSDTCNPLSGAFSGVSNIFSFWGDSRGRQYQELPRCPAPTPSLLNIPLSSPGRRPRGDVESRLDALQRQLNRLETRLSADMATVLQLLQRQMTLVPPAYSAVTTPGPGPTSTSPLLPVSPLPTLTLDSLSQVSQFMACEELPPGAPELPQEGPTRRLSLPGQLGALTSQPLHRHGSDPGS

This experiment concerns the target human ether-à-go-go-related gene (hERG) potassium channel (human, UniProt Q12809). Description: primary screen, population patch clamp on CHO cells stably expressing hERG; higher = less effect of the substance.
For `Cn1cnnc1Sc1ccc(S(C)(=O)=O)cc1[N+](=O)[O-]`, the “hERG current change (%, negative = inhibition) at 10uM” value turned out to be 13%.

For `CN(CCOc1ccccc1)C(=O)c1cc(S(=O)(=O)N2CCOCC2)ccc1Cl`, the “hERG current change (%, negative = inhibition) at 10uM” value is recorded as -48.4%. The value for `COC(=O)c1cc(N2CCNCC2)nc2ccccc12.Cl` was -17%. For `CCn1c(C)[n+](CCOCC[n+]2c(C)n(CC)c3cc(Cl)c(Cl)cc32)c2cc(Cl)c(Cl)cc21.[I-]` the value was 6.82%; for `CCOC(=O)CSc1nnc(CNC(=O)c2ccc(OC)cc2OC)n1C`, -18.4%.

On to `CC(C(=O)NCCCn1ccnc1)(c1ccccc1)c1ccccc1.Cl`, for which the “hERG current change (%, negative = inhibition) at 10uM” value is reported as -73.1%. On to `CCCCCOC(=O)c1ccc(N2C(=O)C3C4C=CC(C4)C3C2=O)cc1` (centres unmarked), for which the “hERG current change (%, negative = inhibition) at 10uM” value is on record as -6.84%. For `CCCCOC(=O)n1c(SCC(=O)N(CC)CC)nc2ccccc21` the value was -34.7%. The value for `CC[n+]1c(/C=C/C=C/N(C(C)=O)c2ccccc2)sc2cc(OC)ccc21.[I-]` was -32.8%; that for `COc1ccc(C(=O)NCC(=O)OCC(=O)NCCC2=CCCCC2)cc1` was -12.7%; that for `Cc1ccc(NC(=O)CSc2nnc(CNC(=O)c3c(F)cccc3Cl)o2)cc1` was 3.28%. The value for `COc1ccccc1/C=C/C=N/n1c(-c2ccc(F)cc2)n[nH]c1=S` was 6.25%; that for `O=C(C1CCCN(S(=O)(=O)c2cc(Cl)ccc2Cl)C1)N1CCCC1` (centres unmarked) was -19.5%.

Take `O=C(O)c1cccc(CSc2nc(-c3ccccc3)cc(C(F)(F)F)n2)c1`: the “hERG current change (%, negative = inhibition) at 10uM” value turned out to be 0.347%. `NCCNc1cc(N2CCCC2)ccc1[N+](=O)[O-]`: the “hERG current change (%, negative = inhibition) at 10uM” value is given as 4.66%. For `CC1CCCN(c2ccc(F)cc2N)C1.Cl` (centres unmarked) the value was 11.2%. For `CCN1CCN(c2nc(-c3cccnc3)nc3ccccc23)CC1.Cl` the value was -55.4%; for `Fc1cccc(C2CC(c3cccc(Br)c3)Nc3nnnn32)c1` (centres unmarked), -3.02%; for `CCC[N+](CC#Cc1ccccc1)(CCC)CC(=O)OC`, 9.58%.

For `CCN(CC)CCC(c1ccc(OC)cc1)c1c(O)cc(OC)cc1OC` (centres unmarked), the “hERG current change (%, negative = inhibition) at 10uM” value is reported as -66.4%.

In the case of `CSc1ccc(CN2CCC(Oc3ccc(C(=O)N4CCCC4)cc3)CC2)cc1`, the “hERG current change (%, negative = inhibition) at 10uM” value is -71.1%. The value for `N#CCOc1coc(CN2CCN(c3cccc(Cl)c3)CC2)cc1=O` was -0.696%. With `COc1ccc(C(C)(C)C)cc1NC(=O)CN1C(=O)C(=O)N(Cc2ccco2)C1=O`, the “hERG current change (%, negative = inhibition) at 10uM” value stood at 2.86%. As for `CCn1nc(C(=O)NNC(=O)CCOc2cc(C)ccc2C)c2ccccc2c1=O`, the “hERG current change (%, negative = inhibition) at 10uM” value is on record as -77.6%. For `OC(CCN1CCCCC1)c1ccc(-c2ccccc2)cc1` (centres unmarked) the value was -56.4%; for `CN(C)c1ccc(/C=C/C=C/c2sc3ccccc3[n+]2C)cc1.[O-][Cl+3]([O-])([O-])[O-]`, -42.6%; for `CCCn1c(CNC(=O)Cc2ccccc2)nc2ccccc21`, -21.3%. The value for `COc1ccc(NC(=O)c2nc[nH]c2C(=O)N2CCN(c3ccccc3)CC2)cc1` was 3.64%. For `Brc1ccc(-[n+]2c(-c3ccccc3)cc(-c3ccccc3)cc2-c2ccccc2)cc1.[O-][Cl+3]([O-])([O-])[O-]` the value was -73.8%; for `COc1ccc(N2CCN(C(=O)c3ccc(OCc4c(C)noc4C)c(OC)c3)CC2)cc1`, 6.01%; for `O=C(c1ccco1)N1CCN(c2ncccn2)CC1`, -18.2%. Turning to `COC(=O)c1[nH]c2cccc(OC)c2c1NC(=O)C(C)N1CCC(C)CC1` (centres unmarked), the “hERG current change (%, negative = inhibition) at 10uM” value is given as -21.6%.

`CCOC(=O)c1[nH]c2ccc(OCC)cc2c1NC(=O)CN1CCN(c2ccccc2)CC1`: the “hERG current change (%, negative = inhibition) at 10uM” value is 17.9%. For `Cc1ccc(OCCC(=O)NNC(=O)c2nn(C)c(=O)c3ccccc23)cc1` the value was -33.1%. The value for `CCCc1cc(=O)[nH]c(-n2[nH]c3c(c2=O)CCCC3)n1` was 13.9%; that for `COCCNc1ccc(-c2n[nH]c(=O)c3ccccc23)cc1[N+](=O)[O-]` was 9.51%.

For the compound `CC(NCc1ccc(S(N)(=O)=O)cc1)C(=O)Nc1cccc(Cl)c1` (centres unmarked), the “hERG current change (%, negative = inhibition) at 10uM” value was found to be -8.15%. For the compound `COCc1c(C(=O)OCC(=O)NCCc2ccc(S(N)(=O)=O)cc2)oc2ccccc12`, the “hERG current change (%, negative = inhibition) at 10uM” value is -0.489%.

Turning to `N#Cc1c2c(nc(N)c1-c1ccccc1)CCCCC2`, the “hERG current change (%, negative = inhibition) at 10uM” value came out at 7.02%.

In the case of `Cn1c(=O)c2[nH]c(N=Nc3ccc(N)cc3N)nc2n(C)c1=O`, the “hERG current change (%, negative = inhibition) at 10uM” value worked out at 28.7%. In the case of `Oc1ccccc1-c1nc(NCc2ccco2)c2ccccc2n1`, the “hERG current change (%, negative = inhibition) at 10uM” value was 1.8%. For the compound `COc1cccc(NC(=O)Cn2c(CCC(=O)O)ccc2-c2cccs2)c1`, the “hERG current change (%, negative = inhibition) at 10uM” value is recorded as 12.4%.

In the case of `COc1ccccc1NS(=O)(=O)c1ccc(C(=O)NCC(c2ccccc2OC)N(C)C)cc1` (centres unmarked), the “hERG current change (%, negative = inhibition) at 10uM” value is -0.121%. For the compound `N/C(=N/OCC(=O)Nc1cccc2ccccc12)c1nonc1N`, the “hERG current change (%, negative = inhibition) at 10uM” value stood at -14%. For `Cc1ccc(N2CC(C(=O)NCCN3CCOCC3)CC2=O)cc1` (centres unmarked) the value was 8.92%.

In the case of `Cl.c1coc(CNc2nc(N3CCCCC3)nc3ccccc23)c1`, the “hERG current change (%, negative = inhibition) at 10uM” value was -77.5%. Regarding `COc1ccc(C2=NS(=O)(=O)N(C)C(C(=O)NCc3ccc4c(c3)OCO4)=C2)cc1OC`, the “hERG current change (%, negative = inhibition) at 10uM” value was -34.9%.

With `Cc1cc(NCCCN2CCOCC2)n2nc(C)c(-c3ccccc3)c2n1`, the “hERG current change (%, negative = inhibition) at 10uM” value amounted to -14.6%.

As for `Cc1ccc(CSc2ccc(S(=O)(=O)N3CCCC3)cn2)cc1`, the “hERG current change (%, negative = inhibition) at 10uM” value is reported as -4.27%.

Take `CC(=O)N1CCN(Cc2ccc(Br)s2)CC1`: the “hERG current change (%, negative = inhibition) at 10uM” value is -2.46%.

With `CCC(C)(C)NC(=O)C(c1cccnc1)N(C(=O)c1csnn1)c1ccc(C)cc1` (centres unmarked), the “hERG current change (%, negative = inhibition) at 10uM” value is 10.6%. For `CC(C)OC(=O)CSc1nnc(SCc2cccc3ccccc23)s1` the value was 7.07%; for `O=C(CSc1nnc(CNC(=O)c2ccco2)o1)Nc1cccc(C(F)(F)F)c1`, -48.3%.
